Assay results reported in PMC5540273 (PLoS ONE, 2017).
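Further: KINOMEscan kinase panel screen.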

These molecules were tested on CDKL2. Settings: concentration: 1 μM, replicates: in singlicate; n = 1.
With `Nc1nc(-c2nccs2)c(-c2ccnc3ccccc23)s1` [GW693542] the “%Inh” value was 26%. `CC1=C(C(=O)Nc2cc3cn[nH]c3cc2F)C(c2ccc(C(F)(F)F)cc2)CC(=O)N1` (stereo not shown) [GSK429286] was tested, and the “%Inh” value was 4%. In the case of `Cc1cccc(-c2nc(Nc3ccc4[nH]ncc4c3)c3ccccc3n2)n1` [GW857175], the “%Inh” value was 7%. For `Cc1cc(NCC(c2ccccc2)c2ccccc2)nc(NCc2ccc(C(F)(F)F)cc2)n1` [GW497681], the “%Inh” value was 12%. For `COC(=O)c1c(-c2ccccc2)c2cc(OC)ccc2c(=O)n1Cc1ccccc1`, the “%Inh” value was 13%. In the case of `Cn1ccc2ncnc(Oc3ccc(Nc4nc5ccccc5[nH]4)cc3)c21`, the “%Inh” value was 0%. `COc1cc(Nc2nccc(N3CCC(NC(=O)Nc4cc(C)ccc4C)C3)n2)cc(OC)c1OC` (stereo not shown) [GSK1379762] was tested, and the “%Inh” value was 41%. In the case of `O=C(Nc1ccccc1)Nc1cccc(Oc2ccc3nccn3n2)c1`, the “%Inh” value was 4%. With `Cl.O=C(Nc1cccc(-c2nn3ncccc3c2-c2ccnc(Nc3cccnc3)n2)c1)c1c(F)cccc1F` [GSK312879] the “%Inh” value was 19%. `CCn1c(-c2ccccn2)nc2cnccc21` [SB-736398] was tested, and the “%Inh” value was 17%. With `CC(C)(C)c1ccc(C(=O)Nc2cn3cc(Cl)ccc3n2)cc1` the “%Inh” value was 0%. In the case of `Cl.NC(=O)c1cccc(Nc2nccc(Nc3ccc(Oc4cccc(Cl)c4)c(Cl)c3)n2)c1` [GW659008], the “%Inh” value was 23%. With `Cc1ccccc1-n1cnc2c(N)ncnc21` [SKF-97510] the “%Inh” value was 0%. With `COc1ccc2nc(-c3cccc(C)n3)nc(Nc3ccncc3)c2c1` [GSK204919] the “%Inh” value was 24%. For `Cc1nnc(-c2ccc3occ(-c4ccc(S(C)=O)cc4)c3c2)[nH]1` (stereo not shown), the “%Inh” value was 0%. With `Cc1cccc(-c2cc(Nc3ccncc3)c3ccccc3n2)n1` [GSK223675] the “%Inh” value was 5%. For `Cc1csc(-c2nc(Nc3ccncc3)c3ccccc3n2)n1` [GW869640], the “%Inh” value was 1%. For `Cn1ccc2ncnc(Oc3cccc(C(=O)Nc4ccccc4)c3)c21`, the “%Inh” value was 13%. In the case of `O=C(Nc1n[nH]c2cc(-c3cccc(F)c3F)ccc12)C1CC1` [SB-733894], the “%Inh” value was 95%. In the case of `Cc1cc(-c2ccc3c(c2)CC[C@@H](N[C@@H](C)c2ccccc2)C3)cnc1N.Cl` [GW412617], the “%Inh” value was 18%. For `Cc1ccc(NC(=O)Nc2cccc(Cl)c2)cc1-c1ccc(C(=O)Nc2ccncc2)cc1` [GSK1398468], the “%Inh” value was 52%. In the case of `CN(C)CCN(C)C(=O)c1cc(-c2ccncc2)c(-c2ccc(Cl)c(O)c2)o1.Cl.Cl` [SB-710397], the “%Inh” value was 20%. `O=C(Nc1n[nH]c2nc(-c3nccs3)c(Br)cc12)C1CC1` [SB-742251] was tested, and the “%Inh” value was 92.3%. For `Cc1cccc(-c2nc(C)cc(Nc3ccncc3)n2)n1` [GSK257997], the “%Inh” value was 0%. For `Cc1cccc(-c2nc(Nc3cccc(C(N)=O)c3)c3ccccc3n2)n1` [GW876019], the “%Inh” value was 13%. With `COc1cc2ncnc(Nc3ccc4nc(-c5ccccc5)[nH]c4c3)c2cc1OC.Cl` [GW282450] the “%Inh” value was 7%. In the case of `CN1C(=O)C(Nc2ccc(Cl)c(C(=O)O)c2)=C(c2ccc(Cl)cc2)C1=O` [SB-404290], the “%Inh” value was 13%. For `Cc1cccc(-c2nc(Nc3ccncc3)c3ccccc3n2)n1` [GW855857], the “%Inh” value was 10%. For `CCn1c(-c2cccnc2O)nc2cnccc21` [SB-736715], the “%Inh” value was 0%. In the case of `COc1ccccc1-c1ccc2c(NC(=O)C3CC3)n[nH]c2n1` [SB-711239], the “%Inh” value was 23%. In the case of `CS(=O)(=O)c1ccc(-c2nc3n(c2-c2ccncc2)CCC3)cc1` [SKF-105942], the “%Inh” value was 17%. With `CC(C)(C)c1ccc(C(=O)Nc2cn3cc(-c4cccnc4)ccc3n2)cc1` the “%Inh” value was 6%. `Cc1c(Cn2ccn3c(=O)cc(N4CCOCC4)nc23)cccc1C(F)(F)F` [GSK2289044] was tested, and the “%Inh” value was 10%. For `O=C(O)COc1ncnc2cc(-c3ccc4[nH]ncc4c3)sc12`, the “%Inh” value was 0%.
